# Screening data (PubChem)
# Sampled rows, rich in hits. Any-hit rate of the full collection: about 21%.
# CYP2C9 act: human CYP2C9 activators, primary screen, biochemical, luminescence. activation factor at 5 µM. 96,000 compounds, 1.4% hits. recombinant CYP2C9, luciferin-H conversion; hits give high values; factor 1 = untreated enzyme, 0 = blocked. Cytochrome P450 2C9 (Homo sapiens), P11712;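 active = activation factor of 2 or more for CYP2C9 at a 5 µM dose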;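 note: 0 = sulfaphenazole-blocked wells and 1 = vehicle-only wells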
# MRP1 act: H69AR viability gain despite doxorubicin, primary screen, MRP-1 activator project, H69AR cells, CellTiter-Glo | viability rescue | viability increase, % at 10 µM | 140,000 compounds, 0.61% hits;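 active = viability gain under doxorubicin at or above a set limit, the compound median plus 3 SD, cut at about 4.7% in these data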;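 note: MRP-1 overexpressing cells given doxorubicin 25 µM after compound pretreatment; 18-22 h compound pretreatment then 72 h with doxorubicin before readout; 0% = doxorubicin-only wells and 100% = vehicle-treated cells without doxorubicin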
# CYP2C19 inh: blockers of cytochrome P450 2C19 activity – biochemical, luminescence, ADME assay, primary screen; inhibition, % at 5 µM; 96,000 compounds, 21% hits; CYP2C19 Supersomes, luciferin-H EGE luminescence, 30 min; P33261;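 active = CYP2C19 inhibition above a set limit at 5 µM in the primary screen, cut at about 50% in these data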;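 note: plate controls were negative control wells for no effect and 2.5 mM tranylcypromine positive control for full effect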
# Target sequence (P33261 whole entry, looked up): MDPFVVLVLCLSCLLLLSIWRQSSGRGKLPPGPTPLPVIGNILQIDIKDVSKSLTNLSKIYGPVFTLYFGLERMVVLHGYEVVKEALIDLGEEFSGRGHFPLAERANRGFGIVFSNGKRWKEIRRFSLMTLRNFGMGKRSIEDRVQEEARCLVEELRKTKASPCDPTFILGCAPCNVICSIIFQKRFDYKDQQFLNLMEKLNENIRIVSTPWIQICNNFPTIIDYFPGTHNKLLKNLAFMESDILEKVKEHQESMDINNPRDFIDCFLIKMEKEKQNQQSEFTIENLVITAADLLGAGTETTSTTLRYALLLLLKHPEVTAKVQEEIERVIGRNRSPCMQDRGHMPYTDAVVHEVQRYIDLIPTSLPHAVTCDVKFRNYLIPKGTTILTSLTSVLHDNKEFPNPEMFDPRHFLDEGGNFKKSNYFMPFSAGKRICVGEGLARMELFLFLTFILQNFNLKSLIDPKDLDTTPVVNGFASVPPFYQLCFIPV
# CYP2C9 inh: blockers of cytochrome P450 2C9 activity – biochemical, luminescence, ADME assay, primary screen; P11712; CYP2C9 Supersomes, luciferin-H conversion; inhibition, % at 5 µM; 96,000 compounds, 20% hits; AID 777, 2007;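 active = blocking of liver enzyme CYP2C9 beyond about 50% at 5 µM, limit read from the data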
# MRP reversal: reversal of MRP1-mediated doxorubicin resistance, primary screen, H69AR cells, doxorubicin co-treatment. 85,000 compounds, 0.04% hits. differential viability (reversal), % at 10 µM. H69AR cells + 2 uM doxorubicin, CellTiter-Glo, 72 h;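 active = viability drop by adding the cancer drug above about 55%, with treated viability meeting a 40% cutoff, limit read from the data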;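 note: viability without doxorubicin minus viability with 2 µM doxorubicin for each compound; larger differential means the compound sensitizes cells more to doxorubicin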
# CYP2C19 activ: human CYP2C19 activators, primary screen, biochemical, luminescence; Cytochrome P450 2C19 (Homo sapiens), P33261; recombinant CYP2C19, luciferin-H EGE luminescence; hits give high values; 0 = fully inhibited enzyme, 1 = untreated enzyme; activation factor at 5 µM; 96,000 tested, under 10 active; AID 1025, 2008;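 active = activation factor of at least 2 at 5 µM in the primary screen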;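 note: 0 = wells with 2.5 mM tranylcypromine and 1 = vehicle-only wells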
# Starred values were filed as active, the others as inactive; . = no result given.
SMILES,CYP2C9 act,MRP1 act,CYP2C19 inh,CYP2C9 inh,MRP reversal,CYP2C19 activ
O=S(=O)(Nc1ccc(F)cc1)c1ccc(NC(=S)Nc2ccccc2)cc1,0.1,-2,57*,86*,.,0.4
O=C1CN(c2nnnn2-c2ccccc2)CCN1,1.1,-3,-17,-8,2,1.2
CCC1(C)Cc2c(sc3nnn(CC(=O)Nc4ccccc4C)c(=O)c23)CO1 (stereo unspecified),0.5,1,84*,50,.,0.2
Cc1c(C(=O)N2c3ccccc3Sc3ccccc32)cccc1[N+](=O)[O-],.,-3,.,.,.,.
COc1ccc(-c2nnn(CC(=O)NCCc3c[nH]c4ccccc34)n2)cc1OC,.,-2,64*,.,.,0.4
c1ccc(CCc2nn3c(-c4ccncc4)nnc3s2)cc1,0.5,0,95*,54*,-17,0.1
CCn1nc(C(=O)O)c(=O)c2cc3c(cc21)OCO3,.,-1,.,.,-16,.
CC(C)[C@@H]1NC(=O)c2cc([N+](=O)[O-])cc(I)c2NCCCC[C@@H](C(=O)NC(CC(=O)O)C(N)=O)NC(=O)[C@H](CO)NC1=O (stereo partly specified),.,0,.,.,.,.
O=[N+]([O-])c1ccc(N2CCN(S(=O)(=O)c3ccccc3)CC2)cc1NCc1ccco1,.,-4,.,.,.,.
Cc1cc(C(=O)CSc2nnc(-c3cccnc3)n2-c2ccccc2F)c(C)n1C,.,-4,.,.,-31,.
Cc1cc(C(=O)CN2CCCCC2)c(C)n1-c1ccc(F)cc1,.,-1,.,.,.,.
CC(C)(C)n1nnnc1C(c1cccnc1)N1CCN(c2ccccc2)CC1 (stereo unspecified),0.8,-3,59*,19,-9,0.4
c1csc(Cc2nn3c(-c4n[nH]c5c4CCC5)nnc3s2)c1,0.8,0,2,15,-17,1
O=c1[nH]cc([N+](=O)[O-])cc1Br,.,-1,.,.,.,.
COc1ccc(NC(=S)N/C(=N/CS(=O)(=O)c2ccccc2)c2ccccc2)cc1,.,-3,.,.,16,.
COc1ccc(C(C)(C)C)cc1NC(=O)Nc1ccc2c(c1)OCO2,.,-5,.,.,-12,.
CCN(CC)c1cc(Oc2ccccc2)ncn1,0.7,-3,80*,31,33,0.2
COc1ccc(CCNC(=S)Nc2ccc(C)cc2C)cc1,.,-1,.,.,.,.
CCOc1ccccc1OCC(=O)Nc1nnc(COC)s1,.,-2,.,.,.,.
Clc1ccc(OCc2cc(-c3ccccc3)no2)cc1Cl,0.3,1,1,69*,.,1
COc1ccc(C(=O)NC(=S)Nc2nc(C)c(C(=O)N(C)C)s2)cc1,0.4,0,-2,63*,.,1
COc1ccccc1C(=O)N1CCCC(c2nc(-c3cc(OC)c(OC)c(OC)c3)no2)C1 (stereo unspecified),0.6,-4,59*,45,-3,0.4
FC(F)(F)c1ccccc1C1C2=C(Nc3ncnn31)c1ccccc1CCC2 (stereo unspecified),0.9,-4,25,8,.,0.7
CCCOc1ccc(C(=O)CCC(=O)OCC(=O)N2CC(=O)Nc3ccccc32)cc1,0.8,0,10,22,.,0.9
CCOC(=O)N1CCC(N2Cc3cccc(C(=O)Nc4ccc(OC)c(OC)c4)c3C2=O)CC1,0.1,-1,70*,95*,5,0.3
SMILES,CYP2C9 act,MRP1 act,CYP2C19 inh,CYP2C9 inh,MRP reversal,CYP2C19 activ
C=CCNC(=S)Nc1ccc(F)cc1F,.,0,.,.,.,.
CC1=C(C)CC(C(=O)Nc2cccc(Cl)c2)C(C(=O)O)C1 (stereo unspecified),0.5,0,-5,50*,-1,1.1
Cc1ccc(NC(=O)c2ccc(OC(=O)C(C)Oc3ccc(Cl)cc3C)cc2)cc1 (stereo unspecified),.,-1,.,.,.,.
CC(NC(=O)NC12CC3CC(CC(C3)C1)C2)C1CCCO1 (stereo unspecified),.,0,.,.,7,.
COc1ccc(Br)cc1C(=O)Nc1ccc(O)cc1,3.1*,-1,46,-205,-13,0.5
CC(/C=C/c1ccc(OCc2ccccc2)cc1)=N\O,.,-3,.,.,.,.
O=C(NCCc1ccccc1)c1ccccc1NS(=O)(=O)N1CCCC1,0.1,-1,89*,86*,2,0.1
Cc1[nH]c2ccccc2c1SCC(=O)N1CCOCC1,1.7,-1,93*,-69,7,0.1
Cc1ccc(N(C(C)C(=O)Nc2cc(Cl)ccc2Oc2ccccc2)S(C)(=O)=O)cc1 (stereo unspecified),0.2,-4,86*,77*,.,0.1
Cc1ccc(S(=O)(=O)NC(CC(C)C)C(=O)Nc2nccs2)cc1 (stereo unspecified),0.2,-1,43,81*,4,0.6
CCc1nnc(NC(=O)CSc2nnc(-c3ccco3)n2CC)s1,0.4,3,39,65*,-1,0.6
CC(=O)Nc1sc2c(c1CN1CCN(c3ccc(F)cc3)CC1)CCCC2,0.7,-3,86*,30,11,0.1
Cc1cc(C)c(C)c(S(=O)(=O)N2CCC(C(=O)OCC(=O)N3c4ccccc4NC(=O)C3(C)C)CC2)c1C,1.6,-1,70*,-60,.,0.3
Cc1ccc2[nH]c3c(=O)n(CCC4=CCCCC4)cnc3c2c1,0.8,0,40,23,10,0.6
CC(=O)Nc1cc(C(=O)OCC(=O)c2ccc(Cl)cc2Cl)ccc1C,2*,1,34,-102,.,0.7
Cc1cccc(N2CCN(C(=O)Cn3c(=O)[nH]c4ccsc4c3=O)CC2C)c1 (stereo unspecified),0.6,-1,59*,37,-15,0.4
CCN(CC)S(=O)(=O)c1cc(NC(=O)C(=O)c2c(-c3ccccc3)cc3ccccn23)ccc1C,0.5,6.9*,43,54*,5,0.6
Cc1nn(-c2ccccc2)c2sc(C(=O)OC3CCOC3=O)cc12 (stereo unspecified),0.3,-3,31,68*,-3,0.7
CCCC(=O)OCC(=O)Nc1ccc(N=Nc2ccccc2)cc1,.,-3,.,.,.,.
COc1cc2c(cc1OC)C1=C(C#N)CC/C(=N\S(=O)(=O)c3ccccc3)N1CC2,0.1,-2,69*,87*,-7,0.3
CCN1CCN(CC(O)COc2ccc(Cl)cc2)CC1 (stereo unspecified),1.3,1,9,-32,3,0.9
CC(Oc1ccc(-c2nccc(-c3ccccn3)n2)cc1)C(=O)NN (stereo unspecified),0.7,-4,22,27,.,0.8
CCCC(=O)c1ccc(N2CCC(C)CC2)c(F)c1,.,2,.,.,.,.
